Source: PubChem BioAssay
A selection: hits, their analogues and other compounds. The true share with any hit is near 2.2%.
A549 tox – kills or reduces viability of A549 cells in Nrf2 counter-screen; A549 ARE-Fluc cells, CellTiter-Fluor viability, 18-24 h; Potency, µM (top dose mostly 46 µM), most hits filed as inhibitors; hit rate 0.16% among 390,000; AID 504648
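Cytotoxicity counterscreen: CellTiter-Fluor fluorescence was measured in A549 ARE_Fluc cells after 18-24 h of compound exposure in a concentration series. The subsequent BugLite luminescent read reports ARE-luciferase activity.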
Nrf2 block – blocks Nrf2 signaling; A549 ARE-Fluc reporter, luciferase luminescence, 18-24 h; Potency, µM (top dose mostly 46 µM), most hits filed as inhibitors; hit rate 2.1% among 360,000; also: nearly all actives have a fitted effect of over 60% in size
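In this cell-based qHTS, ARE-driven firefly luciferase in A549 cells reports Nrf2 activity; the luminescent signal after BugLite lysis is the measured value, with a prior CellTiter-Fluor read for cell health.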
Nrf2 ARE act – activators of Nrf2 (ARE) signaling; AREc32 ARE-luciferase reporter (MCF7-derived line), luminescence, 24 h; Potency, µM (top dose mostly 46.1 µM), most hits filed as activators; hit rate 0.31% among 410,000; AID 624171; also: nearly all actives have a fitted effect of over 65% in size
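AREc32 cells carrying an ARE-driven firefly luciferase, 1000 cells/well in OPTI-MEM with 5% FBS, dosed after overnight attachment and incubated 24 hr at 37 deg C. Steady-Glo luminescence read after 30 min at RT.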
Pin1 inh – blocks the human prolyl isomerase Pin1 | Q13526 | Pin1 FP peptide displacement, HiFluor488, 10 min | Potency, µM (doses to about 115 µM), most hits filed as inhibitors | hit rate 0.009% among 390,000; active = well fitted inhibition curve with a large enough effect in the polarisation, with a control signal flat, not every such curve was filed as active; inconclusive = small, poorly fitted or top-dose-only effect, or effect the other way, or a change in a side signal; inactive = no such curve, though single readings can be large or run the other way; the % refers to the polarisation
Target sequence (Q13526 whole entry, looked up): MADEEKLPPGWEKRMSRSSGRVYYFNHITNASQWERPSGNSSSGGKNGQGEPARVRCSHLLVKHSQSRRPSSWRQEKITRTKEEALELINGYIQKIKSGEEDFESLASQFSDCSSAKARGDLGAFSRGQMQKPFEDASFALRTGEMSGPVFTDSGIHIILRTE
Of the large screens only hits and unclear results are named; the others gave an inactive call; ! = not active in a repeat. Unless noted, calls follow the shape of the dose curve; as a rule, active = well fitted curve in the direction sought with a large enough effect; inconclusive = small, poorly fitted or top-dose-only effect, or another doubt; inactive = no such curve, though single readings can be large; an effect the other way counts as inactive or inconclusive.

O=C(Nc1ccccc1N1CCOCC1)c1ccccc1NS(=O)(=O)c1ccc(F)c(F)c1	Nrf2 block 21µM
Cc1n(Cc2ccccc2)c2ccccc2[n+]1Cc1ccccc1	Nrf2 block 16.4µM
Cc1ccc(C(=O)NNC(=O)CSc2nnc3c(n2)[nH]c2ccc(C)cc23)cc1	Nrf2 block inconclusive
CC(C)(C)OC(=O)NC(Cc1ccccc1)C(O)c1ccco1 (stereo not drawn)	none (no result: Nrf2 ARE act)
CCOc1ccccc1NC(=O)c1ccc2c(Cl)c3c(nc2c1)CCC3	Nrf2 block inconclusive
COc1ccc(N2CC(C(=O)Nc3ccc(S(=O)(=O)N4CCCCC4)cc3)CC2=O)cc1 (stereo not drawn)	Nrf2 block 20.6µM
COc1ccccc1CCNC(=O)c1nc(-c2cccs2)no1	Nrf2 block inconclusive
O=C1c2ccccc2S(=O)(=O)N1Cc1nnc(-c2ccccc2Br)o1	none
O=C(CN1CCC(c2nc3ccccc3s2)CC1)NCc1cccs1	Nrf2 block 7.31µM
COc1ccc(C(=O)Nc2ccc(S(=O)(=O)N3CCc4ccccc43)cc2)cc1	Nrf2 block 15µM
CCOC(=O)c1ccc2c(c1)N(Cc1ccc(F)cc1Cl)C(=O)c1ccccc1S2(=O)=O	none
Cc1cc2[nH]c3c(=O)n(Cc4ccccc4F)ncc3c2s1	none (no result: Nrf2 ARE act)
CCC(=NNC(=O)c1ccc2c(c1)nc(C)n2CC)c1cc(F)ccc1O	Nrf2 block 6.51µM
CCc1nnc2n1N(C(C)=O)C(c1ccc(C(C)(C)C)cc1)=C(C(C)=O)S2	A549 tox inconclusive (no result: Nrf2 block)
CCOc1ccc(NC(=O)C2CCN(S(=O)(=O)c3ccc4c(c3)NC(=O)C(C)S4)CC2)cc1 (stereo not drawn)	Nrf2 block 14.6µM
CCCc1cc(=O)[nH]c(SCC(=O)Nc2sc(C(N)=O)c(C)c2C(=O)OCCOC)n1	Nrf2 block 5.2µM
COc1ccc(-c2csc(NC(=S)NC(=O)c3ccc4ccccc4c3)n2)cc1OC	Nrf2 block 9.2µM
CCS(=O)(=O)N1CCc2cc(C(=O)N3CCN(c4cccc(C(F)(F)F)c4)CC3)ccc21	none
O=C(CN1CCC(c2nc3ccccc3s2)CC1)N1CCCCC1	none
Cc1nnc(NC(=O)CSc2cn(CCNC(=O)c3ccccc3)c3ccccc23)s1	none
O=C(Nc1ccc(S(=O)(=O)NC2=NCCCCC2)cc1)c1ccc(Cl)cc1Cl	Nrf2 block 16.4µM
O=C1Cc2cc(S(=O)(=O)N3CCN(c4ccc(C(F)(F)F)cc4)CC3)ccc2N1	Nrf2 block inconclusive (no result: Nrf2 ARE act)
O=S(=O)(Nc1nc2ccccc2nc1N1CCN(c2ccccc2F)CC1)c1ccc(Cl)cc1	A549 tox inconclusive, Nrf2 block 23µM
O=C1CCCN2N=C(SCC(=O)Nc3cccc(C(F)(F)F)c3)SC2=N1	Nrf2 block 16.4µM
COc1cccc2cc(-c3nc(-c4ccccc4)c(C)s3)c(=O)oc12	none (no result: Nrf2 ARE act)
COc1ccc(/C=C/C(=O)NCc2cn(C)nc2C)cc1COc1ccc(Br)cc1	Nrf2 block 18µM
CCOC(=O)c1cnc(SCC(=O)Nc2cc(OC)ccc2OC)nc1N	Nrf2 block 10.3µM, Pin1 inh inconclusive
CC(/C=C(\NC(=O)c1ccccc1)C(=O)N=Nc1c(O)[nH]c2ccc(C)cc12)=C\c1ccccc1	A549 tox inconclusive, Nrf2 ARE act 8.91µM (no result: Nrf2 block)
Cc1cc(C)cc(NC(=S)NCc2cccs2)c1	A549 tox inconclusive, Nrf2 block 23.1µM
Cc1cc(C)n(CC(=O)NNC(=O)COc2ccc(F)cc2Br)n1	none
COc1cccc(NS(=O)(=O)c2c(C)cc(C)cc2C)c1	none
Cc1ccc2[nH]c(=O)c(CN(CCCO)Cc3nnnn3Cc3ccccc3)cc2c1	none (no result: Nrf2 ARE act)
Cc1ccc(-c2nc(-c3ccccn3)no2)cc1	Nrf2 block 2.06µM
O=C(c1ccc(N2CCN(C(=O)c3ccccc3)CC2)cc1)c1cccc(F)c1	Nrf2 block inconclusive
N#C/C(=C/c1ccc(N2CCCCC2)cc1)c1cccc(F)c1	Nrf2 block inconclusive
O=c1[nH]c2ccc(S(=O)(=O)N3CCN(S(=O)(=O)c4ccc5c(c4)OCCO5)CC3)cc2[nH]c1=O	none (no result: Nrf2 ARE act)
CCN(CC)C(=O)[C@H]1C[C@H](CC(=O)NCC23CC4CC(CC(C4)C2)C3)C(=O)N2CCc3c([nH]c4ccc(Cl)cc34)[C@]12C	Nrf2 block 23.1µM
O=C(Nc1ccc(N2CCOCC2)c(S(=O)(=O)Nc2ccccc2Cl)c1)c1ccc(F)cc1	Nrf2 block inconclusive
CC(=O)c1cccc(NC(=O)C(CC(C)C)NS(=O)(=O)c2ccc3c(c2)CCN3C(C)=O)c1 (stereo not drawn)	A549 tox inconclusive
CCOc1ccccc1NC(=O)CSc1nncc2ccccc12	Nrf2 block 23µM
COc1ccc([N+](=O)[O-])cc1NCc1ccco1	Nrf2 block inconclusive, Nrf2 ARE act 11µM
COc1ccc(NC(=O)C2CCN(S(=O)(=O)c3ccc4c(c3)NC(=O)C(C)S4)CC2)cc1 (stereo not drawn)	Nrf2 block 23.1µM
CC(C)C(C)NC(=O)COc1ccc(-c2ccccc2)cc1 (stereo not drawn)	Nrf2 block inconclusive
O=C(c1cc(COc2cccc(C(F)(F)F)c2)on1)N1CCC(c2ccccc2)CC1	Nrf2 block 13µM
c1ccc(-c2csc3ncnc(NCCN4CCOCC4)c23)cc1	Nrf2 block 14.6µM
CN(C)S(=O)(=O)c1ccc(Cl)c(C(=O)Nc2cccc([N+](=O)[O-])c2)c1	Nrf2 block 9.2µM
Cc1ccc(N(C)S(=O)(=O)c2ccc3c(c2)CCC(=O)N3)cc1C	Nrf2 block inconclusive (no result: Nrf2 ARE act)
Cc1ccc(NS(=O)(=O)c2c(C)nc3sc(C)c(C)n3c2=O)cc1F	Nrf2 block 20.6µM
COCCNc1oc(-c2ccc(COc3ccc(OC)cc3)o2)nc1C#N	Nrf2 block inconclusive
CCCN1CCC(=O)N(C(CSc2ccc(OC)cc2)c2ccccc2)CC1 (stereo not drawn)	none (no result: Nrf2 ARE act)
O=C(C1CCN(c2ncnc3c2nc2n3CCCCC2)CC1)N1CCN(c2ccccc2)CC1	none
O=C1CC(C(=O)Nc2ccc(F)cc2)S/C(=N\N=C\c2ccco2)N1 (stereo not drawn)	Nrf2 ARE act 11.2µM
COc1ccc(Cn2c(NCC(C)C)nc3c2c(=O)n(C)c(=O)n3C)cc1	Nrf2 block inconclusive
CC(/C=N/NC(=O)c1cccs1)=C\c1ccccc1	Nrf2 block inconclusive
CCS(=O)(=O)c1nc2ccccc2n1CC(=O)Nc1ccccc1C(=O)OC	none
CN(C)S(=O)(=O)c1ccc2[nH]cc(/C=C/c3nc4ccccc4c(=O)n3-c3ccccc3)c2c1	Nrf2 block 10µM, Pin1 inh inconclusive
Cc1c(Cl)cccc1NC(=O)C(=O)NCC(c1cccnc1)N1CCN(c2ccccc2)CC1 (stereo not drawn)	none
CS(=O)(=O)N1CCc2cc(-c3csc(NC(=O)Cc4ccccc4)n3)ccc21	Nrf2 block 20.6µM
COc1cc(C=C2CN(C)C(=O)C2=O)ccc1O	none (no result: A549 tox, Nrf2 block, Pin1 inh)
Cc1ccc(C(C)(C)C)cc1S(=O)(=O)N1CC(=O)Nc2ccccc21	A549 tox inconclusive, Nrf2 block 26µM
